This is part of a sample that, as a whole, favours compounds with a hit. Of some 83,000 tested, about 20% had one in any assay.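 Cell lines were cultured in 96-well plates, exposed to a single compound concentration, and assessed for percent growth 48 hours later.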 Activity calls are given as the source filed them. Rule for the calls: active = growth percent below 10; inactive = the rest.
System: OVCAR-4 ovarian
Test: NCI-60 one-dose screen, 48 h (100 = growth as untreated, 0 = no growth, -100 = all killed)
Conditions: 10 µM unless noted

Row | Compound | growth
1 | COc1ccc2c(c1)OC13Oc4cc(OC)ccc4C=C1CCCCC3=C2 | 104% (inactive)
2 | C/C(=N/Nc1nc2ccccc2n1C)c1ccccn1 | 20.8% (inactive)
3 | Cc1nc2sc(C(=O)Nc3cccc4ccccc34)c(N)c2cc1C(C)O (stereo not given) | 55.5% (inactive)
4 | N#Cc1c(-c2ccc(F)cc2)c(C#N)c2c(C#N)c(N)nn2c1N | 100% (inactive)
5 | CCOc1ccc(C2N(c3cc(OC)c(OC)c(OC)c3)C(=O)C2(F)F)cc1 (stereo not given) | 49.6% (inactive)
6 | CCOc1ccccc1C(=O)/C=C/c1cc2ccccc2[nH]c1=O | 32.3% (inactive)
7 | Cc1ccc(C2=N[C@H]3CCC[C@@H]3N(c3ccccc3)C(C(Cl)Cl)=N2)cc1 | 96.9% (inactive)
8 | COc1cc(/C=C/CO)cc(OC)c1O[C@@H]1O[C@H](CO)[C@@H](O)[C@H](O)[C@H]1O | 100% (inactive)
9 | COc1ccc(C(=S)c2cc(OC)c(OC)c(OC)c2)cc1OC(=O)CCl | 52.9% (inactive)
10 | O=C1CCC23OC(c4ccccc4N12)C(O)C(O)C3O (stereo not given) | 105% (inactive)
11 | COc1cc(/C=C/C(=O)c2cccs2)ccc1OCc1ccc(Cl)nc1 | 101% (inactive)
12 | O=c1c2ccccc2oc2ccc(OCCCCCN3CCCCCC3)cc12 | 73.1% (inactive)
13 | C=C1C(=O)O[C@H]2[C@H]1CC/C(COC(=O)NCC(=O)Nc1ccc(OC)c(C(N)=O)c1O)=C\CC[C@@]1(C)O[C@@H]21 | 68.3% (inactive)
14 | COc1ccc(-c2[nH]c3ccccc3c2C=C(C#N)C#N)cc1 | 33.2% (inactive)
15 | COC(=O)/C=C/c1cc(OC(C)=O)c2c(c1)C(C(=O)OC)C(c1ccc(OC(C)=O)c(OC(C)=O)c1)O2 (stereo not given) | 49.5% (inactive)

Source: PubChem BioAssay (NCI)
